Columns and labels:
Assay in all cases: log2 ratio of Biotin-Ahx-Ub-VS probe labelling (fragment/DMSO); higher = less target engagement (more negative = stronger competition), active = hit call of the paper (q ≤ 0.05, log2 ratio ≤ -1)
Conditions in all cases: compound concentration: 200 uM; treatment time: 3 h
[1] = biological target: T1, ALG13 (UniProt Q9NP73)
T1 sequence (whole entry): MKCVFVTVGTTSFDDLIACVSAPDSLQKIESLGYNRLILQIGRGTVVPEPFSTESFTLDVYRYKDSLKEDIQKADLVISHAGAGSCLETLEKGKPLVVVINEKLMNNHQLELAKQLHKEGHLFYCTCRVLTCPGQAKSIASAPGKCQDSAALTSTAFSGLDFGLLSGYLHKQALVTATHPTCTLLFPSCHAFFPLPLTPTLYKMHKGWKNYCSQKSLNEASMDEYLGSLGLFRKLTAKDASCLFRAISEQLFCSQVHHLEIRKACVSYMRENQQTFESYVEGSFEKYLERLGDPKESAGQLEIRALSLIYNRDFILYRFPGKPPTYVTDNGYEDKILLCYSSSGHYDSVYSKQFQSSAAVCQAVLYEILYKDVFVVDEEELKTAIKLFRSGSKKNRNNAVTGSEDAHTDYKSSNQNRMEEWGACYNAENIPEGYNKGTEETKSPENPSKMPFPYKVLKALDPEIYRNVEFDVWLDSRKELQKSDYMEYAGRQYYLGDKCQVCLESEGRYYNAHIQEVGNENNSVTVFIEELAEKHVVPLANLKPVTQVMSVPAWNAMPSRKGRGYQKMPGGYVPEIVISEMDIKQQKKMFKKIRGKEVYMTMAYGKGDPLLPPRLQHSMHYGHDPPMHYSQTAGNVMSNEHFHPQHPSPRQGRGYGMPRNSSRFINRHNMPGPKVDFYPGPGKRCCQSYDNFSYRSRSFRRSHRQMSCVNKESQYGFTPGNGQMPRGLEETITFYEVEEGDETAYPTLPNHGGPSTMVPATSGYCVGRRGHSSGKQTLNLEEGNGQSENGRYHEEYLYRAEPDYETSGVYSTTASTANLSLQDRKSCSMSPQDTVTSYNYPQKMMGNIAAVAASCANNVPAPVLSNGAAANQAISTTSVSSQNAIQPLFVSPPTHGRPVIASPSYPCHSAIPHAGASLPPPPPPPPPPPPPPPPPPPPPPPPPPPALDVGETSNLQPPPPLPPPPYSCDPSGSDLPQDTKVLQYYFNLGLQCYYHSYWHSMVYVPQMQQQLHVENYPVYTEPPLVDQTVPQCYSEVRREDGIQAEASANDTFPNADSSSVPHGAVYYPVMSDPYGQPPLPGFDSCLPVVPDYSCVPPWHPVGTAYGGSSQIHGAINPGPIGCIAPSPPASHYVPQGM
How it was run: (§1)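 HEK293T lysate (495 µg per sample, in Tris/CHAPS/IGEPAL buffer with protease inhibitors) was exposed in triplicate for 3 h to fragment at 200 µM or to vehicle, then to Biotin-Ahx-Ub-VS at 0.5 µM final for 1 h. Labelled DUBs were enriched on NeutrAvidin, digested with LysC and trypsin, and analysed by diaPASEF LC-MS/MS. Spectronaut label-free quantities were normalised to the global median, and values are average log2 ratios of fragment over vehicle from an unpaired t-test. Only proteins with ≥2 unique peptides were used.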

[2] = biological target: ATXN3 (UniProt P54252)
How it was run: as §1

[3] = biological target: T2, BAP1 (UniProt Q92560)
T2 sequence (whole entry): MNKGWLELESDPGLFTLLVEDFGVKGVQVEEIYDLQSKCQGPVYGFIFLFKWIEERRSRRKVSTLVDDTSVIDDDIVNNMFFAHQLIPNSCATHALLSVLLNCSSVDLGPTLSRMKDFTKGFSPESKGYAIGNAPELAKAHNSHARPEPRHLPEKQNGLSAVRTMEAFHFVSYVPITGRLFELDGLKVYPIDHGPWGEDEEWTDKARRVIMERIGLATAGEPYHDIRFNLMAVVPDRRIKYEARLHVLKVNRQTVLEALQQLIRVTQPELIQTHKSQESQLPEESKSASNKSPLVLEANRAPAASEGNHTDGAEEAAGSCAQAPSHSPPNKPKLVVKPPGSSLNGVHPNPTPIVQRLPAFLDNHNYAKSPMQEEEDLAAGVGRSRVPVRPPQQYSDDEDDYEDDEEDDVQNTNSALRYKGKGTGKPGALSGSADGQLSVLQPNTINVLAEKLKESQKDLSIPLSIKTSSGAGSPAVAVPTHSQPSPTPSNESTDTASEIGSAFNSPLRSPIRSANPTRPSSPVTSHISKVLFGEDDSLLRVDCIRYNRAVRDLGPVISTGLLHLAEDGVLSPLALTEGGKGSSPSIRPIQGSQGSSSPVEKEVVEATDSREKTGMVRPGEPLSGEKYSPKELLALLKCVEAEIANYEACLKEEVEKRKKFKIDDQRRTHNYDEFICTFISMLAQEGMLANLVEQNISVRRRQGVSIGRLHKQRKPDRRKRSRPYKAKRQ
How it was run: as §1

[4] = biological target: EIF3F (UniProt O00303)
How it was run: as §1

[5] = biological target: EIF3H (UniProt O15372)
How it was run: as §1

[6] = biological target: T3, FAM105A (UniProt Q9NUU6)
T3 sequence (whole entry): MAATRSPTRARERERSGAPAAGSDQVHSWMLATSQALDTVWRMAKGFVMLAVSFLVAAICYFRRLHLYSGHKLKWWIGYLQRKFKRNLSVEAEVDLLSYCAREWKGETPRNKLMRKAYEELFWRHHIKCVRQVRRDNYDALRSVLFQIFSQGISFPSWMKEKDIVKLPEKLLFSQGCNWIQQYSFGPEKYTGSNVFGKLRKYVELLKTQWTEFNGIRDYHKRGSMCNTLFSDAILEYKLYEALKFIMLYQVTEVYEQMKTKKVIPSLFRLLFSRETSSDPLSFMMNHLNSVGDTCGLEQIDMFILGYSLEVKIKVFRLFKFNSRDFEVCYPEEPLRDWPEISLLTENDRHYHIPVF
How it was run: as §1

[7] = biological target: OTUB1 (UniProt Q96FW1)
How it was run: as §1

[8] = biological target: T4, OTUD4 (UniProt Q01804)
T4 sequence (whole entry): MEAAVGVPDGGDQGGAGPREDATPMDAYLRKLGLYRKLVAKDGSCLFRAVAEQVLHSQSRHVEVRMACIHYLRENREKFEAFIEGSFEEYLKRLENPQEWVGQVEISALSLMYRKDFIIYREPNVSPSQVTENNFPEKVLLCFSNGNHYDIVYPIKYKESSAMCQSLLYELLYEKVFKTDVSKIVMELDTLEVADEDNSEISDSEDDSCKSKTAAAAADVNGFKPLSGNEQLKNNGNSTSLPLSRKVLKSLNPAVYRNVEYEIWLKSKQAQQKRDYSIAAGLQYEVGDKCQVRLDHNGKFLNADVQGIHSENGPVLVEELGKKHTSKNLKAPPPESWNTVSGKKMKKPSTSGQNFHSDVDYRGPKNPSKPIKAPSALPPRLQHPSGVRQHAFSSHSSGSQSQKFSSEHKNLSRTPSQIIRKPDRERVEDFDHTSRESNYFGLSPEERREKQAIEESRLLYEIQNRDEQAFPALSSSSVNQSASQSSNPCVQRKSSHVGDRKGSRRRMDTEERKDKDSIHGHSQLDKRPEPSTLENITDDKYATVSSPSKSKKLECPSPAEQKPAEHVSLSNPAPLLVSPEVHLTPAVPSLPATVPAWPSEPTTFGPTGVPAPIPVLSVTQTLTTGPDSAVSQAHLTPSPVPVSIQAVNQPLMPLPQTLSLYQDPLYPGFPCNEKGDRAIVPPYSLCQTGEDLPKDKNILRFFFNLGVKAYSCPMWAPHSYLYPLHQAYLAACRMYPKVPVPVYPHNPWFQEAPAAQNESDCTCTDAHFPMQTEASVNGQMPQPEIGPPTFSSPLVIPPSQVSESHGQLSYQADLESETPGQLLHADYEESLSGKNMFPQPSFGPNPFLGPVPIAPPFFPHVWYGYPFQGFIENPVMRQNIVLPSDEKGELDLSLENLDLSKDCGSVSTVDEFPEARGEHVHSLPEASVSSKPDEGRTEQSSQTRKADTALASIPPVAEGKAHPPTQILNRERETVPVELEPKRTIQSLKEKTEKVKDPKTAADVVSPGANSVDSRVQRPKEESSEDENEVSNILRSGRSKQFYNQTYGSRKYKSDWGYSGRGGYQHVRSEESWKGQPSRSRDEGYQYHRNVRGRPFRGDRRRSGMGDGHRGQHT
How it was run: as §1

[9] = biological target: T5, OTUD5 (UniProt Q96G74)
T5 sequence (whole entry): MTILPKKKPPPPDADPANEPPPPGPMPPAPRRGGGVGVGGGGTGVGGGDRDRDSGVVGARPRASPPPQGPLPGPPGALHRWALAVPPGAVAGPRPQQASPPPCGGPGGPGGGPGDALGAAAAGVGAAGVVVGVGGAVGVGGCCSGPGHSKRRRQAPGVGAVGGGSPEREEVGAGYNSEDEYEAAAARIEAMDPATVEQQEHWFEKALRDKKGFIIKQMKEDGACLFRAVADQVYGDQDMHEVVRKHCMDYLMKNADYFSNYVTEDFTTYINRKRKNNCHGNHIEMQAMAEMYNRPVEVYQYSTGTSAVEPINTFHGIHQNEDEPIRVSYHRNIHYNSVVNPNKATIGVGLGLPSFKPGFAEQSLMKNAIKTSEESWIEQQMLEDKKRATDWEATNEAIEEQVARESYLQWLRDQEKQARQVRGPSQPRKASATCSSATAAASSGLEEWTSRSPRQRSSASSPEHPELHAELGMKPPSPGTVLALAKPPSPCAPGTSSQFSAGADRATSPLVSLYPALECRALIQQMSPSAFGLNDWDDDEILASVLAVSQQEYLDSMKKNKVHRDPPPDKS
How it was run: as §1

Measured: log2 ratio of Biotin-Ahx-Ub-VS probe labelling

Chain of ATXN3 (P54252 whole entry): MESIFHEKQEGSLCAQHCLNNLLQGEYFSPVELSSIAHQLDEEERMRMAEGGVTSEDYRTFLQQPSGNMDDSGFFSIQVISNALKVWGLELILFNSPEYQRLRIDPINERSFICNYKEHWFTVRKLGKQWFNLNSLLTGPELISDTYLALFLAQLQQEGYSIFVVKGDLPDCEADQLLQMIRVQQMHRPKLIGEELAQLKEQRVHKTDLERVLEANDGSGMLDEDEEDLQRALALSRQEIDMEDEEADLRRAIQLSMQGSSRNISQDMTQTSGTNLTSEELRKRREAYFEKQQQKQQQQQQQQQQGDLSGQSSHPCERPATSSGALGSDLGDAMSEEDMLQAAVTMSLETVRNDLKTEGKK
Chain of EIF3H (O15372 whole entry): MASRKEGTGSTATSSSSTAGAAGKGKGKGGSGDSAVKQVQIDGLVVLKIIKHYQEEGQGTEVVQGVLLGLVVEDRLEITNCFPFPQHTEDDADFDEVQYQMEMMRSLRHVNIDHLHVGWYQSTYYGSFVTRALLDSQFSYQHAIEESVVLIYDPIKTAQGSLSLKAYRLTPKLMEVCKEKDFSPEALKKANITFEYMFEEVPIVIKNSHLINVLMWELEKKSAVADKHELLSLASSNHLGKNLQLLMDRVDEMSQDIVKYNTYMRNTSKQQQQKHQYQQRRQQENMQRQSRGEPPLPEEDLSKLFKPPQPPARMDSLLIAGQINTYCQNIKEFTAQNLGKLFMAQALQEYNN
Chain of EIF3F (O00303 whole entry): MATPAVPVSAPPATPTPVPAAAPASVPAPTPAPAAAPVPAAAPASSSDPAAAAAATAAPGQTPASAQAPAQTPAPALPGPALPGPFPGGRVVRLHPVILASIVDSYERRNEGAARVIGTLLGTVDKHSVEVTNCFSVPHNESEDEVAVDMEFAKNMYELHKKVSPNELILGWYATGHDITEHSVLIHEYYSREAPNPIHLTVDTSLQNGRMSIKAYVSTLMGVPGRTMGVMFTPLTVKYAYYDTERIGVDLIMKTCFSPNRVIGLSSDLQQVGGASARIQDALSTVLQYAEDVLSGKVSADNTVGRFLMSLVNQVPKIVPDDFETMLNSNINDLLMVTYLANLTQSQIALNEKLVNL
Chain of OTUB1 (Q96FW1 whole entry): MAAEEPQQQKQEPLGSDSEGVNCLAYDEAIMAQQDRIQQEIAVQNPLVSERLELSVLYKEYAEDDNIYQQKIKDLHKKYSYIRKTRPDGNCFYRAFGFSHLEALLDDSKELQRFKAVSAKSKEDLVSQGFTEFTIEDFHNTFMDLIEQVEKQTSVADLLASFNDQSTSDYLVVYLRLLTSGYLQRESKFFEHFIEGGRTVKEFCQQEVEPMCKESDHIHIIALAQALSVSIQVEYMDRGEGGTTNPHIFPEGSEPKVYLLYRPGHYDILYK

Cl.O=C(CN1CCN(C(=O)CCl)CC1)Nc1ccc(F)cc1
inactive: [1] -0.446 | [2] -0.144 | [3] -0.159 | [4] -0.203 | [5] 0.305 | [6] -0.0798 | [7] 0.137 | [8] 0.146 | [9] -0.0696

From the supplement of paper PMC11732987, “Enantioselective OTUD7B fragment discovery through chemoproteomics screening and high-throughput optimisation” (Communications Chemistry, 2025)
